Source: PubChem BioAssay (National Center for Advancing Translational Sciences (NCATS))
ERK EGF inh: qHTS Assay for Inhibitors of the ERK Signaling Pathway using a Homogeneous Screening Assay; Stimulation with EGF. Potency, µM (highest dose often 11.5 µM), actives largely listed as inhibitors. actives 0.41% (n = 130,000). HEK293-V1b, EGF-stimulated phospho-ERK AlphaScreen; note: nearly all actives have a fitted effect of over 55% in size
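Stably V1b-transfected HEK293 cells; 30 min compound, then EGF 25 nM final for 5 min at 37C; 10 min lysis; phospho-ERK by AlphaScreen after 5 hr beads at room temperature.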
pERK EGF inh: Confirmation Concentration-Response Assay for Inhibitors of the ERK Signaling Pathway using a Homogeneous Screening Assay; Stimulation with EGF; shares compounds with ERK EGF inh; HEK293 EGF-stimulated ERK phosphorylation, AlphaScreen; Potency, µM (doses to about 57.5 µM), usual class: inhibitors; actives 60% (n = 60)
c-Raf inh: Assay for Inhibitors of the ERK Signaling Pathway using a Homogeneous Screening Assay: c-Raf Inhibition; 70 tested, under 10 active; c-Raf kinase inhibition, homogeneous biochemical assay; activity change, negative = inhibition, % at 76.9 µM; shares compounds with ERK EGF inh; AID 1728, 2009
Target sequence (P04049 whole entry, looked up): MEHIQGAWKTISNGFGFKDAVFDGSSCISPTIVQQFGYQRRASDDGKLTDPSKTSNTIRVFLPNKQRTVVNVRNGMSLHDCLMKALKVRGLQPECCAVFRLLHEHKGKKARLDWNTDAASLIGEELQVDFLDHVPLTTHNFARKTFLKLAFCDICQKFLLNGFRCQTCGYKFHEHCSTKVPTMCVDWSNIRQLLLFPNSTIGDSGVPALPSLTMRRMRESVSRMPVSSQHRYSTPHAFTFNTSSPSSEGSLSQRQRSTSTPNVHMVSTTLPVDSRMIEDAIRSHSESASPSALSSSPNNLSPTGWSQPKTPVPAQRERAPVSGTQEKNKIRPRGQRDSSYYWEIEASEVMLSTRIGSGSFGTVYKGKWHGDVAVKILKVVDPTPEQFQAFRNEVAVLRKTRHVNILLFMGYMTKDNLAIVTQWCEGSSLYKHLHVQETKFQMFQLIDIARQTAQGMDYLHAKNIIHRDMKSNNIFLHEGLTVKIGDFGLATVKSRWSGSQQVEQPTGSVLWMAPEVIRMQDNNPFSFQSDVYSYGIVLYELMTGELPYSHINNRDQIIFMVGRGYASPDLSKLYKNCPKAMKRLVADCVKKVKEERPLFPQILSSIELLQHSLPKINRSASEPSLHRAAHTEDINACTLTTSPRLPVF
MEK1 kinase inh: Assay for Inhibitors of the ERK Signaling Pathway using a Homogeneous Screening Assay: MEK Inhibition. shares compounds with ERK EGF inh. homogeneous MEK kinase activity assay, ERK pathway. Potency, µM (series often up to 76.9 µM), usual class: inhibitors. 70 tested, under 10 active
Each line names hits and unclear results; the compound was inactive in the other large screens (follow-up assays come after a bar, where shown). This excerpt belongs to a sample that is enriched for hits. Calls come from the whole dose curve; as a rule, active = well fitted curve in the direction sought with a large enough effect; inconclusive = small, poorly fitted or top-dose-only effect, or another doubt; inactive = no such curve, though single readings can be large; an effect the other way counts as inactive or inconclusive.

O=C(NCCc1cn2ccccc2n1)c1cc(COc2ccc3ncccc3c2)on1	ERK EGF inh 28µM
Cc1[nH]c2ccccc2c1/C=N/NS(=O)(=O)c1ccccc1	none
c1ccc2c(-n3ccnc3)nc(-c3ccoc3)nc2c1	none
CN(Cc1ccco1)c1nc(-c2cccc(C#N)c2)nc2ccccc12	none
COc1cc(/C=N/Nc2ccccc2[N+](=O)[O-])cc(OC)c1O	none
COc1ccc(C(=O)C[n+]2cccc(C)c2C)cc1[N+](=O)[O-]	none
CCCC[C@@H]1C[C@H]1C(NC(=O)c1cccnc1)c1ccc(-c2ccccc2)cc1 (stereo partly drawn)	none
COc1ccc2c(c1)O[C@H](c1ccc3c(c1)OCO3)[C@@H](OC(=O)Nc1ccc(C)c(Br)c1)C2=O	none
COc1cc2ncnc(NCc3cccc(Cl)c3)c2cc1OC	ERK EGF inh 0.45µM | pERK EGF inh 1.8µM | c-Raf inh inconclusive | MEK1 kinase inh inactive
C=CCC(C)(O)c1ccccc1 (stereo not drawn)	none
COC(=O)C1C2CC3c4[nH]c5cc(OC)ccc5c4CCN3CC2CC(OC(=O)c2cc(OC)c(OC)c(OC)c2)C1OC (stereo not drawn)	none
CN(C)c1ccc(-c2ccc3ncnc(NCc4ccccc4)c3c2)cc1	ERK EGF inh 8.9µM | pERK EGF inh 11µM | c-Raf inh inconclusive | MEK1 kinase inh inactive
CC1C(NC(=O)/C(=N/OC(C)(C)C(=O)O)c2csc(N)n2)C(=O)N1S(=O)(=O)O (stereo not drawn)	none
O=C(COc1ccc(Cl)cc1Cl)N1CCN(c2ccccn2)CC1	none
Nc1nc(-c2ccc([N+](=O)[O-])cc2)c(C(=O)Nc2ccc(Cl)cc2)s1	none
Cc1cc(-c2ccccc2)n(-c2cc(N/N=C/c3ccccc3O)ncn2)n1	ERK EGF inh 10µM | pERK EGF inh inconclusive | c-Raf inh inactive | MEK1 kinase inh inactive
COc1ccc(CCNc2ncnc3c2[nH]c2cc(OC)c(OC)cc23)cc1OC	none
COc1cc(/C=N/Nc2ccccc2[N+](=O)[O-])ccc1OC(=O)c1ccccc1F	none
CC(CCC#N)[N+](=O)[O-] (stereo not drawn)	none
CC(C)Oc1ccccc1/C=N/Nc1ccccc1[N+](=O)[O-]	ERK EGF inh 13µM
CC(N)=NCCCC(N)C(=O)O (stereo not drawn)	none
CCCc1c(OCCCOc2ccc(OCC(=O)O)cc2)ccc(CC=O)c1O	none
CCN(CC)CCCCn1c(-c2ccccc2)nc2c(NC3CCCCC3)nc(C)nc21	none
Cc1[nH]c2ccccc2c1/C=N/Nc1ccccc1[N+](=O)[O-]	ERK EGF inh 25µM
COC(=O)Cn1c(C(=O)N2CCCC2)cc2c1C[C@H]1CN(C(=O)c3ccccc3)[C@@](Cc3ccccc3)(C(=O)OC)[C@@H]21	none
O=C(Oc1ccccc1)N1CCC2(CC1)CCN(c1ccccn1)CC2	none
CCCCC/C=C\C\C=C/C=C/C=C/[C@@H](SCC(N)C(=O)O)[C@@H](O)CCCC(=O)O (stereo partly drawn)	none
Cn1nc(-c2ccc(Cl)cc2)nc2c(=O)n(C)c(=O)nc1-2	ERK EGF inh inconclusive | pERK EGF inh inconclusive | c-Raf inh inconclusive | MEK1 kinase inh inconclusive
CC1(C)CC2/C(CO)=C/C=C/[C@](C)(O)CC[C@]21O (stereo partly drawn)	none
O=C(c1cc(COc2ccc3ncccc3c2)on1)N1CCCCCC1	none
CC(NC(=O)C12CC3CC(CC(C3)C1)C2)C(=O)N/N=C/C1=C(N2CCOCC2)C(=C\c2cccc([N+](=O)[O-])c2)/CC1 (stereo not drawn)	none
O=C(O)COc1cccc(-c2ocnc2-c2nc(-c3ccccc3)c(-c3ccccc3)o2)c1	none
Cc1noc(C)c1-c1ccc2ncnc(NCc3ccccc3)c2c1	none
CCNc1ncc2nc(-c3cccc(C#N)c3)c(=O)n(C)c2n1	none
O=C(Nc1ccc(Cl)cc1)Nc1ccccc1Sc1ncc([N+](=O)[O-])s1	none
Cc1cc(O)c(C)c2c1CC[C@H]1[C@H](C)C(=O)O[C@H]21	none
O=c1[nH]c(=O)n(C2CC(O)C(CO)O2)cc1C(F)(F)F (stereo not drawn)	none
C=CCC(C)(O)c1ccc(OC)cc1 (stereo not drawn)	none
Cc1nc2ccc(S(=O)(=O)Nc3ccc(-c4nc5cccnc5s4)cc3)cc2s1	none
CS(=O)(=O)Nc1cccc(-c2nccc(NCc3ccccc3)n2)c1	none
CC1=NN(c2ccccc2)C(=O)C1N=Nc1ccccc1 (stereo not drawn)	ERK EGF inh 11.2µM
CCn1c(=O)c2[nH]c(-c3ccccc3)nc2n(CC)c1=O	none | c-Raf inh inactive | MEK1 kinase inh inactive
Cc1cc(Cl)ccc1OCC(=O)N1CCCN(C(=O)COc2ccc(Cl)cc2C)CC1	ERK EGF inh 32µM
COc1cccc(-c2cc(NCc3cccs3)ncn2)c1	none
CS(=O)(=O)CCNCc1nc(-c2ccc3ncnc(Nc4ccc(OCc5cccc(F)c5)c(Cl)c4)c3c2)cs1	ERK EGF inh 1µM | pERK EGF inh 0.71µM | c-Raf inh inactive | MEK1 kinase inh inactive
COC(=O)c1cc(C(=O)N2CCOCC2)cc([N+](=O)[O-])c1	none
O=S(=O)(NC1c2cccc3cccc(c23)C1N1CCNCC1)c1ccc(Cl)cc1 (stereo not drawn)	none
COc1ccccc1-c1csc(NC(=O)c2ccc(N3C(=O)CCC3=O)cc2)n1	ERK EGF inh 28µM
Cc1cc(N/N=C/c2ccc(O)cc2O)nc(-n2nc(C)cc2C)n1	none
c1ccc(-c2nc(-c3ccccc3)c(NC3CCCCC3)o2)cc1	none
O=c1cc(-c2cccc(O)c2O)oc2ccccc12	none
Cc1nc(N2CCOCC2)c2nc(-c3ccccc3)n(CCN3CCCC3)c2n1	none
C=C(C)C(=O)/C=C/C=C/c1ccccc1	none
COc1ccc(CNc2ncnc3cc(Cl)ccc23)cc1	none
O=C1CC2(CCCC2)CC(=O)N1CCCCNC[C@H]1COc2ccccc2O1	none
Cn1cccc1C(=O)N1CCC2(CC1)CCN(c1ccncc1)CC2	none
NS(=O)(=O)c1ccc(NC(=S)N2CCN(c3cccc(Cl)c3)CC2)cc1	none
CN(C)c1ccc(C(=O)OCC(=O)NC2CCCCCC2)cc1	none
CN(C)CCCO[C@H]1C([C@H](O)CO)O[C@@H]2OC(C)(C)O[C@@H]21 (stereo partly drawn)	none
O=C(NC1CCCC1)c1cc(COc2ccc3ncccc3c2)on1	none
COc1cccc2sc(Nc3nc4ccc(NC(C)=O)cc4s3)nc12	none
CC1=NN(c2ccccc2)C(=O)C1c1ccccc1 (stereo not drawn)	none
C#C[C@@]1(O)CC[C@@H]2[C@@H]3CCC4=C(CCC(=O)C4)[C@H]3CC[C@]21C	none
COCCNC(=O)C1(CC(C)C)C=CCN1C(=O)c1ccccc1 (stereo not drawn)	none
